Inconclusive results are not listed. Some compounds were tested as several samples or in several runs, with calls that do not always agree. The source made the active and inactive calls. The calls were made as follows, unless noted: active = hit-call score of the fitted dose curve at least 0.9, where 1 is the maximum; inconclusive = response in the unintended direction; inactive = score below 0.9.

These results are taken from PubChem BioAssay (EPA / NIEHS).

Read-out in assay [1]: ABC Transporter (ABCB11), ABCB11 (gene 8647)
Nature of the assay: CLD_ABCB11_48hr: CellzDirect (CLD) Gene Expression Assay for ABC Transporter (ABCB11) at 48 hours (AID 2283697). In a few lines:
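Induction of ABCB11 mRNA relative to 0.2% DMSO, measured at 48 h by qNPA chemiluminescence. Cultured human hepatocytes (two donors) received fresh dosing solutions at several concentrations on two consecutive days.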

Read-out in assay [2]: Cytochrome P450 2C19 (Homo sapiens) (UniProt P33261)
Description: CLD_CYP2C19_48hr: CellzDirect (CLD) Gene Expression Assay for xenobiotic metabolism (CYP2C19) at 48 hours (AID 2283700).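 Also: fitted upward so actives raise CYP2C19 mRNA above the 0.2% DMSO vehicle.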 The procedure, abridged:
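CYP2C19 mRNA induction read by chemiluminescent quantitative nuclease protection assay after 48 h, with fresh compound added daily for two days to cultured human liver hepatocytes. Activity fitted upward against 0.2% DMSO vehicle.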

Assay [3] can be described thus: CEETOX_H295R_MTT_cell_viability: Viability Assessment in the CeeTox HT-H295R MTT Assay (AID 2283718; active = hit-call score of the fitted dose curve at least 0.9, where 1 is the maximum; inactive = score below 0.9;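 as to AC50: curve fitted both ways so AC50 may mark viability loss or gain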). In a few lines: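 Human H295R adrenal cells, prestimulated 48 h with 10 uM forskolin, were exposed 48 h to chemicals in 0.1% DMSO. Viability was measured in the same wells by MTT (0.5 mg/ml, 4 h, 37 C), absorbance 570/650 nm, as percent of controls.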
Assay [4] is described as follows: Tanguay_ZF_120hpf_ActivityScore_legacy: (Legacy) Oregon State University Tanguay Lab 120 Hour Post-fertilization zebrafish Assay Score for Activity (AID 2283742). In a few lines:
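Dechorionated 5D embryos, one per well, static exposure 6–120 hpf, 28C, sealed and dark; final DMSO 0.64% (vol/vol). Brightfield binary scoring of mortality plus 18 endpoints; gain-of-signal fit versus DMSO baseline.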

Read-out in assay [5]: glucuronosyltransferase (UGT1A1), UGT1A1 (gene 54658)
Description: CLD_UGT1A1_24hr: CellzDirect (CLD) Gene Expression Assay for glucuronosyltransferase (UGT1A1) at 24 hours (AID 2283696). In a few lines: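 UGT1A1 transcript induction was measured by quantitative nuclease protection assay (chemiluminescence) in human hepatocyte cultures 24 h after daily fresh dosing, with 0.2% DMSO as vehicle and baseline.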

Read-out in assay [6]: Cytochrome P450 3A4 (Homo sapiens) (UniProt P08684)
Description: CLD_CYP3A4_48hr: CellzDirect (CLD) Gene Expression Assay for xenobiotic metabolism (CYP3A4) at 48 hours (AID 2283698). The procedure, abridged:
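CYP3A4 induction read by qNPA chemiluminescence after 48 h, with fresh dosing solutions on consecutive days, in cultured human hepatocytes (two donors). Vehicle 0.2% DMSO as baseline; microscopy-based cytotoxicity annotated yes/no alongside data.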

Read-out in assay [7]: Cytochrome P450 2B6 (Homo sapiens) (UniProt P20813)
Nature of the assay: CLD_CYP2B6_48hr: CellzDirect (CLD) Gene Expression Assay for xenobiotic metabolism (CYP2B6) at 48 hours (AID 2283699).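 Also: actives raise transcript level above DMSO so potency reflects induction.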 In a few lines:
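CYP2B6 transcript induction, read by quantitative nuclease protection (S1 digestion, chemiluminescent detection) 48 h after dosing, is fitted upward against 0.2% DMSO. Cultured human liver primary cells, two donor preparations, received fresh chemical daily over multiple concentrations.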

Read-out in assay [8]: xenobiotic metabolism (CYP1A2), CYP1A2 (gene 1544)
Nature of the assay: CLD_CYP1A2_48hr: CellzDirect (CLD) Gene Expression Assay for xenobiotic metabolism (CYP1A2) at 48 hours (AID 2283703). In a few lines:
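Cytotoxicity was flagged yes/no from morphology, while CYP1A2 transcript induction was detected by qNPA chemiluminescence after a 48-hour exposure. Human primary hepatocyte cultures from separate donors received fresh dosing solutions daily over two days, with 0.2% DMSO as vehicle and baseline.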

Read-out in assay [9]: xenobiotic metabolism (CYP1A1), CYP1A1 (gene 1543)
Description: CLD_CYP1A1_48hr: CellzDirect (CLD) Gene Expression Assay for xenobiotic metabolism (CYP1A1) at 48 hours (AID 2283705). The procedure, abridged: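 CYP1A1 transcript measured by quantitative nuclease protection (chemiluminescent) 48 h after two daily treatments of human hepatocyte cultures, versus 0.2% DMSO. Morphology-based cytotoxicity flags accompany data; two donor preparations used.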

Assay [10] can be described thus: STM_H9_CystineISnorm_perc: Stemina devTOX quickPredict H9 human embryonic stem cell (hESC)-based Assay for Cystine (CYSS) Metabolite Biomarker, Normalized (AID 2283713; active = hit-call score of the fitted dose curve at least 0.9, where 1 is the maximum; inactive = score below 0.9). The procedure, abridged: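 Cells are held undifferentiated and treated for 72h, receiving fresh medium with compound every 24h. Cystine secreted during the final day is quantified by UPLC-HRMS against a labeled spike-in, then expressed relative to the DMSO vehicle median.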

Assay [11] is described as follows: STM_H9_OrnCyssISnorm_ratio: Stemina devTOX quickPredict H9 human embryonic stem cell (hESC)-based Assay for Ornithine (ORN):Cystine (CYSS) Ratio (AID 2283714). In a few lines: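 UPLC-HRMS of spent media: ORN/CYSS ratio of internal-standard-normalized percentages, DMSO (0.1%) baseline. Pluripotent H9 hESCs, 72h exposure, daily re-dosing with fresh media; last 24h media collected.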

Read-out in assay [12]: glucuronosyltransferase (UGT1A1), UGT1A1 (gene 54658)
Nature of the assay: CLD_UGT1A1_48hr: CellzDirect (CLD) Gene Expression Assay for glucuronosyltransferase (UGT1A1) at 48 hours (AID 2283709).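 Also: actives increase expression relative to DMSO so potency refers to induction.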 In a few lines:
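Quantitative nuclease protection assay (chemiluminescent) for UGT1A1 mRNA at 48 h in human hepatocyte cultures from two donors, redosed daily with fresh solutions. Induction fitted relative to 0.2% DMSO; phase-contrast morphology annotated cytotoxicity.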

Assay [13] concerns Thyroperoxidase (TPO), gene 445522. Description: CCTE_Simmons_GUA_TPO: CCTE's Guaiacol Assay for Thyroperoxidase (TPO) Inhibition, Simmons Lab (AID 2283750). In a few lines: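 Porcine thyroid microsomes (25 ug) in 200mM potassium phosphate, preincubated 30 s at 37C with compound (8 concentrations, 5 nM–87.5 uM) and 35mM guaiacol; 1mM H2O2 starts reaction. Absorbance change at 450nm over first 80 s; loss of signal versus DMSO, three replicates.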

Read-out in assay [14]: HMG-CoA synthase (HMGCS2), HMGCS2 (gene 3158)
Nature of the assay: CLD_HMGCS2_48hr: CellzDirect (CLD) Gene Expression Assay for HMG-CoA synthase (HMGCS2) at 48 hours (AID 2283711). In a few lines: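 mRNA induction read by qNPA chemiluminescence, 48 h after dosing. Cultured primary human liver cells (two donor preparations) received fresh compound daily over two days against 0.2% DMSO vehicle; morphology-based cytotoxicity noted alongside.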

Chain of Cytochrome P450 2C19 (Homo sapiens) (P33261 whole entry, looked up): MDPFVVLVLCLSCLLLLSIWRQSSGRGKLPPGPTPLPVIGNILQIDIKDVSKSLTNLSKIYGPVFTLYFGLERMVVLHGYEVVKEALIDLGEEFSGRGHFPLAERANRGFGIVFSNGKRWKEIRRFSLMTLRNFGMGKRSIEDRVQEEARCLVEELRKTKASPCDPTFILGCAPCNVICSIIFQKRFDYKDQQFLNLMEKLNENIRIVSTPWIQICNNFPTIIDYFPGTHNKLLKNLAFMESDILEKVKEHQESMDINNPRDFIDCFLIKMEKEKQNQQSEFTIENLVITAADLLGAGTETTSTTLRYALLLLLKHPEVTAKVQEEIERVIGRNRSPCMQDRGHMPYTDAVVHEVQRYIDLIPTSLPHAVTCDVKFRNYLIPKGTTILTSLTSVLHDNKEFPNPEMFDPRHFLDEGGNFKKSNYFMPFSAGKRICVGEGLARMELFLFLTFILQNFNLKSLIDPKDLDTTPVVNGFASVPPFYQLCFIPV
Chain of Cytochrome P450 3A4 (Homo sapiens) (P08684 whole entry, looked up): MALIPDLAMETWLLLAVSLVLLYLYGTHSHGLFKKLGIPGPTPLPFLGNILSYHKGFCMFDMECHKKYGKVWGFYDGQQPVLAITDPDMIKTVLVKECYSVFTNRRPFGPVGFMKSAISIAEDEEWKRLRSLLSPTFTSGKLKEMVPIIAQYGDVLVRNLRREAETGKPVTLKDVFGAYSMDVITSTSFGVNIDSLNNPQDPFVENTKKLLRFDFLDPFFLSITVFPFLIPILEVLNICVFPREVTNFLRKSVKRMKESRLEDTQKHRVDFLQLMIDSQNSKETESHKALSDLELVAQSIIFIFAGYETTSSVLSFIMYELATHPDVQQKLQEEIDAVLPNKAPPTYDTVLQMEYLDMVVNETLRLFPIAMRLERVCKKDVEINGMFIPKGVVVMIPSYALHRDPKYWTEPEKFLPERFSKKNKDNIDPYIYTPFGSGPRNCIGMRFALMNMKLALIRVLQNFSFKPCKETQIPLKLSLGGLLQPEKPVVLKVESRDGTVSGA

On to `O=C1c2ccccc2C(=O)N1SC(Cl)(Cl)Cl`, for which the compound was called inactive in [1], in assay [2], in [3] and in [4].
Consider `CCC(C)(NC(=O)c1cc(Cl)c(C)c(Cl)c1)C(=O)CCl` (centres undefined), for which the compound was classed as inactive in [5] and in assay [4]. Also, the AC50 in [6] was 2.52 µM (active); in assay [7], 0.000403 µM (active); in [8], 20 µM (active); in [9], 3.97 µM (active); in assay [10], 23.9 µM (active); in [11] it was 22.9 µM (active).
Take `COP(=S)(OC)Oc1ccc([N+](=O)[O-])cc1`: the compound was classed as inactive in assay [1], in [3], in assay [4] and in assay [13]. Further, the AC50 in assay [6] was 8.47 µM (active); in [7] it was 7.55 µM (active); in assay [8], 5.33 µM (active); in [9], 12.2 µM (active); in assay [12], 6.74 µM (active).
For the compound `CCc1ccc(C(=O)NN(C(=O)c2cc(C)cc(C)c2)C(C)(C)C)cc1`, the compound was classed as inactive in [1], in [9], in [3] and in assay [4]. The results for the AC50 in assay [6], in [7] and in assay [8] were 2.15 µM (active), 2.18 µM (active) and 5.55 µM (active), respectively.
In the case of `CC(C)N(C(=O)COc1nnc(C(F)(F)F)s1)c1ccc(F)cc1`, the AC50 was 5.1 µM (active) in assay [6], 10.9 µM (active) in assay [7] and 14.2 µM (active) in assay [9]. In addition, the result in assay [8], in [3] and in assay [4] was inactive.
Regarding `COC(=O)c1ccccc1CS(=O)(=O)NC(=O)Nc1nc(OC)cc(OC)n1`, the compound was classed as inactive in assay [7], in [2], in [8] and in assay [9].
For `C#CCN1C(=O)COc2cc(F)c(N3C(=O)C4=C(CCCC4)C3=O)cc21`, the concentration at half-maximal activity (AC50) in assay [6] was 4.94 µM (active); in assay [7] it was 0.652 µM (active); in [10], 79.6 µM (active); in [11], 93 µM (active). Moreover, the compound was called inactive in assay [2], in assay [8], in assay [9], in assay [3] and in [4].
`CNC(=O)CSP(=S)(OC)OC`: the call in [2], in assay [8], in [14], in assay [3], in [4] and in assay [13] was inactive.
Regarding `COc1nn(CSP(=S)(OC)OC)c(=O)s1`, the values for the AC50 in assay [7], in assay [8] and in assay [9] were 0.655 µM (active), 3.97 µM (active) and 11.2 µM (active), respectively. Further, the outcome in [3] and in assay [4] was inactive.
`O=C(O)CCCOc1ccc(Cl)cc1Cl`: the compound was classed as inactive in [7], in assay [2], in [8], in assay [9], in assay [14] and in assay [4].
With `O=[N+]([O-])/N=C1\NCCN1Cc1ccc(Cl)nc1`, the result in assay [6], in [7], in [9], in [3] and in [4] was inactive.
In the case of `O=S1OCC2C(CO1)C1(Cl)C(Cl)=C(Cl)C2(Cl)C1(Cl)Cl` (centres undefined), the AC50 is 9.22 µM (active) in assay [6], 0.98 µM (active) in assay [7], 82 µM (active) in assay [10] and 77.1 µM (active) in assay [11]. Moreover, the result in assay [2] and in [4] was inactive.
In the case of `COP(=S)(OC)Oc1ccc(SC)c(C)c1`, the compound was classed as inactive in assay [6] and in [3]. For the same compound, the concentration at half-maximal activity (AC50) is 4.48 µM (active) in assay [7], 6.69 µM (active) in assay [8] and 33.4 µM (active) in assay [9].
`CCOC1Oc2ccc(OS(C)(=O)=O)cc2C1(C)C` (centres undefined): the AC50 in assay [6] was 5.87 µM (active); in assay [7], 1.44 µM (active); in [10], 83 µM (active); in assay [11], 84.3 µM (active). Also, the result in assay [8], in assay [9] and in assay [4] was inactive.
As to `CCCN(CCOc1c(Cl)cc(Cl)cc1Cl)C(=O)n1ccnc1`, the AC50 was 0.432 µM (active) in [6]; 0.128 µM (active) in [7]; 0.178 µM (active) in assay [8]; 0.458 µM (active) in assay [9]; 50 µM (active) in assay [3]. Besides, the compound was classed as inactive in assay [3] and in assay [4].

What is called AC50 is the concentration giving half of the maximal activity seen.
